Polio RdRp inh: inhibitors of poliovirus RNA polymerase binding and polymerization; AID 588519; poliovirus polymerase elongation, fluorescence polarization; hits give low values; P03300; 0.66% of 150,000 active; % elongation, % (compound at 16.7 µg/mL); in the data active = % elongation below about 90%
Target sequence (P03300 1749-2209 limits assumed): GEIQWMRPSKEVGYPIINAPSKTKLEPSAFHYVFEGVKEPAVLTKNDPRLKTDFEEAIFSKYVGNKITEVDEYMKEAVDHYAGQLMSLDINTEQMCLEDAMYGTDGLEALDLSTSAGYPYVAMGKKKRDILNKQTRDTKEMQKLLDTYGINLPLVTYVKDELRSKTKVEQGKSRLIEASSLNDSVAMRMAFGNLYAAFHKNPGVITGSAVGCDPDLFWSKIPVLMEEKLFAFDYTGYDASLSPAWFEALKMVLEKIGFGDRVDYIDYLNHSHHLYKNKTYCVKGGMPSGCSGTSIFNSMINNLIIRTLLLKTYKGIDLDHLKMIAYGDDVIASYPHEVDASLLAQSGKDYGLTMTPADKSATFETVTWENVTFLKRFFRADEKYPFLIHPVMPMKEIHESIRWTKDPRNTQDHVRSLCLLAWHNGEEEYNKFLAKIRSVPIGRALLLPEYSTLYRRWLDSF
MbtI inh: MbtI salicylate synthase inhibition. P9WFX0. purified MbtI enzyme, fluorescence intensity read-out. inhibition, % (test concentration not listed). 0.89% of 100,000 active. AID 493033; in the data active = inhibition mostly above about 56%, no sharp cut-off; inactive = mostly below about 77%
MenB inh: Mtb MenB enzyme inhibition; P9WNP5; MenB enzyme assay, absorbance read-out; inhibition, % (no concentration beside the values); 0.43% of 100,000 active; in the data active = inhibition above about 21%, passing the limit was not always enough
AID504770: growth inhibitors of E. coli YBA685 in a screen for V. cholerae RctB (chromosome II replication) inhibitors | 0.27% of 130,000 active | AID 504770 | E. coli YBA685 rctB-dependent plasmid, OD600 growth, 3 h; hits give low values | z-score (concentration not given with the values); in the data active = z-score below about -2, passing the limit was not always enough
Active calls of the source: *; i = inactive; . = no result given. Most compounds without a hit are left out; they make up all but 1.5% or so of the library.

SMILES	Polio RdRp inh	MbtI inh	MenB inh	AID504770
Cc1ccc(-c2csc(-n3sc4ccccc4c3=O)n2)cc1	99.0	86.8*	.	0
CC(Sc1ncnc2sc3c(c12)CCCC3)C(=O)O (stereo not given)	100.0	.	-1.6	-3.4*
NC(=O)COC(=O)C(c1ccccc1)c1ccccc1	105.0	-6.6	-26.3	-1.6
c1ccc(CSc2ncccn2)cc1	102.0	60.4*	-0.1	1.1
COc1ccc(CSc2nnc(C)s2)cc1F	102.0	0.2	55.9*	0.95
Cc1noc2ncnc(NC(C)(C)CCO)c12	104.0	-7.0	-19.9	0.5
O=C(Oc1cccc(Cl)c1Cl)c1ccncc1	4.0*	-1.6	0.7	-1.5
CCOc1ccccc1C(=O)Nc1ccccc1	102.0	-6.2	-8.8	-0.9
CCc1ccc(S(=O)(=O)c2nnn3c2nc(NCc2cccc(OC)c2)c2cc(Cl)ccc23)cc1	89.0*	.	.	.
O=C(CSc1nc2ccccc2s1)c1ccccc1	.	.	.	0.25
O=c1cc(CSc2nnnn2-c2ccccc2)nc(Nc2ccc(F)cc2)[nH]1	.	-10.5	.	-3.35*
Cc1nnc2sc(-c3cccc(NC(=O)c4cccc(F)c4)c3)nn12	103.0	-17.6	-17.8	-0.95
O=C(NN1C(=O)c2ccccc2C1=O)c1ccccc1	100.0	.	8.2	-0.6
O=S(c1c(F)c(F)c(F)c(F)c1F)c1c(F)c(F)c(F)c(F)c1F	94.0	7.2	3.3	-0.35
Cc1nc2cccnc2n1CCNC(=O)Nc1cccc2ccccc12	101.0	39.0	27.3*	0.9
CNC(=O)c1ccccc1-c1nc(-c2ccccc2OC)no1	101.0	-5.3	-19.5	-0.3
O=c1ccsn1Cc1ccccc1	97.0	92.8*	-116.0	-9.15*
S=C(NCCc1ccccc1)c1ccccc1	103.0	-10.0	-8.7	-0.35
O=C(NCc1ccco1)C(c1ccccc1)N(CCc1ccccc1)C(=O)Cn1nnc2ccccc21 (stereo not given)	102.0	-0.1	-27.3	2.3
O=C(N=C=S)c1ccc2ccccc2c1	75.0*	i	-67.1	-1.1
N#CS/C=C/C(=O)c1ccccc1	96.0	100.0*	-50.5	-2.7*
Fc1ccccc1OCc1n[nH]c(=S)n1-c1ccccc1	99.0	23.6	-59.4	-0.65
CCCCCOc1ccc(NC(=O)Cn2c(-c3cncs3)nc3ccccc32)cc1	89.0*	.	.	.
O=C(/C=C/Sc1ccc(Cl)cc1)c1ccccc1	101.0	-10.4	-8.3	0.4
Cc1cc(C)c(NC(=O)c2oc3c(c2C)-c2[nH]ncc2CC3)c(C)c1	108.0	.	.	.
SMILES	Polio RdRp inh	MbtI inh	MenB inh	AID504770
CCn1c(-c2cc(OC)ccc2OC)csc1=Nc1ccc(O)cc1	87.0*	65.8*	-37.5	-0.15
Cc1sc2ncn(CC(O)CO)c(=O)c2c1C (stereo not given)	103.0	12.3	-62.9	1.45
CCOC(=O)C(C#N)=c1sc(=C(C#N)C(=O)OCC)s1	88.0*	75.5*	-19.2	0.55
CCC1CCC(C(=O)O)CC1 (stereo not given)	.	.	.	0.55
Sc1sccc1C=NC1CCCCC1	98.0	98.8*	-206.0	-0.45
COc1cc(CCC(=O)NCC(c2ccc(F)cc2)N2CCOCC2)cc(OC)c1OC (stereo not given)	108.0	-8.2	-20.3	-0.3
COc1ccc(NC(=O)c2c(NCc3ccc(N(C)C)cc3)sc3c2CCC3)cc1	86.0*	.	.	.
COc1ccc(Sc2nncc3nnn(-c4ccc(Cl)cc4)c23)cc1	103.0	23.1	-30.6	0.35
Cc1cc2c(cc1C)C(=O)C(N1CCOCC1)=C(c1ccccc1)C2=O	102.0	53.9*	8.2	0
CN(C)CCCNc1nn2c(=O)c3ccccc3nc2c2ccccc12	82.0*	-103.2	-4.1	-0.05
Cc1cccc(-n2c(-c3ccco3)nc3ccccc3c2=O)c1	104.0	59.0*	-4.8	-0.3
CCOc1ccc(CCNC(=O)c2cnc3sc(N4CCCC4)nn3c2=O)cc1	5.0*	.	.	.
CC1CCN(C(=S)c2ccc(O)cc2)CC1	100.0	98.5*	-11.8	-1
COc1ccccc1N1CCN(C(=O)c2ccccc2C(F)(F)F)CC1	100.0	-9.4	-5.2	-0.35
Cc1ccsc1C(N)=S	103.0	6.0	-20.2	-0.8
CC1(C)CC(=O)C(C2(O)C(=O)NC(=O)NC2=O)=C(O)C1	56.0*	-2.7	-86.2	-0.25
O=C(Cc1cnn(-c2ccccc2)c1)c1ccc(O)c(O)c1O	100.0	81.6*	-6.6	0.65
COCCn1c(C)cc(C(=O)Cn2cnc3c(cnn3C)c2=O)c1C	102.0	3.6	6.3	-0.05
CC(Nc1nc2ccccc2s1)C(=O)O (stereo not given)	98.0	-4.0	13.2	0.15
CCOC(=O)c1c(-c2cccs2)csc1NC(=O)c1ccccc1	106.0	11.1	-33.9	1.75

Screening data from PubChem BioAssay.
